High-throughput results: PubChem BioAssay, The Scripps Research Institute Molecular Screening Center
MOR-DOR inv ag – mu-delta opioid heterodimer inverse agonism; inhibition, % at 9.3 µM; hit rate 0.21% among 340,000; cell-based MOR-DOR heterodimer luminescence; P35372+P41143; in the data active = inhibition above about 22%, passing the limit was not always enough;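 also: 0% = cells with DMSO and 100% = wells without cells with DMSO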
m5-HT2A agonist – agonists of mouse serotonin 5-HT2A receptor (HTR2A); P35363; CHO-K1 mHTR2A beta-arrestin complementation, luminescence; percent of 30 µM serotonin response; activation, % at 7.6 µM; hit rate 0.66% among 360,000;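 active = activation above a run cutoff, the mean activation of all tested compounds plus 3 SD, cut at about 14% in these data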;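 also: 0% = plate median of compound wells and 100% = 30 µM serotonin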
HGIII-sPLA2 inh – Inhibits HGIII-sPLA2 liposome hydrolysis, primary screen; Q9NZ20; hit rate 0.56% among 370,000; AID 743126; QFRET BODIPY PC-A2 liposome hydrolysis, fluorescence; inhibition, % at 12.2 µM;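 active = inhibition above mean plus 3 SD of compounds lying within the high and low control bounds, cut at about 19% in these data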;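 also: 0% = median of test compound wells and 100% = no enzyme DMSO wells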
HTR5A ag – counter-screen for OPRM1-OPRD1 agonists: human HTR5A agonism; activation, % at 9.3 µM; P47898; hit rate 0.61% among 340,000; HTR5A agonist assay, luminescence, cell-based; in the data active = activation mostly above about 9.5%, no sharp cut-off; inactive = mostly below about 7.6%;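 also: 0% = cells with vehicle only and 100% = reference agonist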
Target sequence (P47898 whole entry, looked up): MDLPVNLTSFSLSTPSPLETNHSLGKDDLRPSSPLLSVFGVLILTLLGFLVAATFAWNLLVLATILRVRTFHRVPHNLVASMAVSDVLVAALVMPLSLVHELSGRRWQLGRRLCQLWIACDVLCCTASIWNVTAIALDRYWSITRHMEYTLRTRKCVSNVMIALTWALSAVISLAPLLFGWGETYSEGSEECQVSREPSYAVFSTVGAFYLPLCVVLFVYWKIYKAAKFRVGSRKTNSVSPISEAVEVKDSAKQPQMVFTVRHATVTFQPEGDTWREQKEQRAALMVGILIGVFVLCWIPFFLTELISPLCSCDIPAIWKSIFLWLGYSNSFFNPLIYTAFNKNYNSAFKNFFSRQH
OPRM1-OPRD1 ag – OPRM1-OPRD1 heterodimerization agonism; P35372+P41143; cells, luminescence; activation, % at 9.3 µM; hit rate 0.3% among 340,000; in the data active = activation above about 18%;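 also: 0% = vehicle-treated cells and 100% = reference agonist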
HTR5A inv ag – counter-screen for OPRM1-OPRD1 inverse agonists: human HTR5A inverse agonism. P47898. HTR5A cell line, luminescence. inhibition, % at 9.3 µM. hit rate 0.083% among 340,000; in the data active = inhibition mostly above about 23%, no sharp cut-off; inactive = mostly below about 18%;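 also: 0% = cells with DMSO and 100% = no-cell wells with DMSO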
MOR ag counter – OPRM1 agonism in mouse HTR2A counterscreen; shares compounds with m5-HT2A agonist; U2OS OPRM1 beta-arrestin PathHunter, luminescence; DMSO 0%, DAMGO 9.3 µM 100%; activation, % at 9.3 µM; hit rate 5.3% among 2,300; AID 624380;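 active = mean activation above the mean of DMSO-only wells plus 3 SD, cut at about 0.5% in these data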
HTR2A ag conf – confirmation of mouse HTR2A serotonin receptor agonists. shares compounds with m5-HT2A agonist. CHO-K1 PathHunter beta-arrestin recruitment, luminescence; DMSO 0%, 30 µM serotonin 100%. AID 624381. activation, % at 7.6 µM. hit rate 19% among 2,300;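 active = mean activation across triplicates above the hit threshold derived in the original primary screen, cut at about 15% in these data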
* hit, by the source's call. Sampled rows, rich in hits. Any-hit rate of the full collection: about 2.2%.

CCC1CCCCN1CCN1C(=O)C2C(C(=O)Nc3cccc(OC)c3)C3C=CC2(O3)C1C(=O)NC1CCCCC1 (stereo not given) was read as MOR-DOR inv ag -12, m5-HT2A agonist -1, HGIII-sPLA2 inh 2, HTR5A ag -1, OPRM1-OPRD1 ag 2 and HTR5A inv ag 3.
COc1ccc(S[C@]2(C(=O)N3CCOCC3)CC(=O)N(c3ccc(Cl)cc3)[C@@H]2c2ccc(OC)cc2)cc1 was read as HGIII-sPLA2 inh -5.
For CC(C)(CO)C(O)C(=O)NCCCO (stereo not given) the results were MOR-DOR inv ag -2, m5-HT2A agonist 18*, HGIII-sPLA2 inh 15, HTR5A ag 2, OPRM1-OPRD1 ag 0, HTR5A inv ag -20, MOR ag counter -1 and HTR2A ag conf 0.
COc1ccc(Cl)cc1CC1(C)C(=O)Nc2ccc(-c3ccccc3OC)cc21 (stereo not given) was read as m5-HT2A agonist 21*, HGIII-sPLA2 inh -6, MOR ag counter 0 and HTR2A ag conf 17*.
COC(=O)[C@]12C[C@H](CC(=O)NCc3cccc(C(F)(F)F)c3)C(=O)N(Cc3ccc4c(c3)OCO4)C1=C[C@H](C(C)C)O[C@@H]2C1CC1 was read as HGIII-sPLA2 inh -8.
For CCOc1cc(CN2CCN(C(=O)c3ccco3)CC2)ccc1OC the results were MOR-DOR inv ag -9, m5-HT2A agonist 18*, HGIII-sPLA2 inh -1, HTR5A ag -1, OPRM1-OPRD1 ag 2, HTR5A inv ag 9, MOR ag counter -1 and HTR2A ag conf 71*.
Cc1csc(=O)n1CC(=O)OCC(=O)NNC(=O)c1ccc([N+](=O)[O-])cc1 was read as MOR-DOR inv ag -13, m5-HT2A agonist 15*, HGIII-sPLA2 inh 7, HTR5A ag 4, OPRM1-OPRD1 ag 2, HTR5A inv ag -2, MOR ag counter 0 and HTR2A ag conf 1.
`O=C1N(CC[C@@H](O)c2ccccc2)CCC12CCC(c1ccccc1)CC2` (stereo not given in full) gave HGIII-sPLA2 inh 0.
Screening COc1ccc2c(c1)[C@@]1(NCCc3c1[nH]c1ccc(OC)cc31)C(=O)N2 returned HGIII-sPLA2 inh -1.
For COc1ccc(-c2ncn(CCc3ccccc3OC)c2CC(C)C)cc1 the results were HGIII-sPLA2 inh -5.
Screening O=C(NCc1cccs1)C1CCC(CNS(=O)(=O)c2cccc3cccnc23)CC1 (stereo not given) returned HGIII-sPLA2 inh 6.
Screening COc1ccc2ccccc2c1CN1CCN(C(=O)c2ccco2)CC1 returned MOR-DOR inv ag 7, m5-HT2A agonist 17*, HGIII-sPLA2 inh -3, HTR5A ag -5, OPRM1-OPRD1 ag -1, HTR5A inv ag 13, MOR ag counter 0 and HTR2A ag conf 130*.
For COc1ccc(CCNC(=O)c2cccc(S(=O)(=O)N3CCOCC3)c2)cc1OC the results were MOR-DOR inv ag -4, m5-HT2A agonist 16*, HGIII-sPLA2 inh 10, HTR5A ag 8, OPRM1-OPRD1 ag 1, HTR5A inv ag -18, MOR ag counter 0 and HTR2A ag conf -1.
For O=C1N=C(N2CCOCC2)S/C1=C/c1ccc(-c2ccc(F)cc2)o1 the results were MOR-DOR inv ag -2, m5-HT2A agonist 11, HGIII-sPLA2 inh -1, HTR5A ag -2, OPRM1-OPRD1 ag 0 and HTR5A inv ag 5.
Screening Cc1[nH]c(=S)c(C#N)c(C)c1Cc1ccccc1 returned m5-HT2A agonist 9 and HGIII-sPLA2 inh 16.
C/C(=N\NC(=O)Cc1ccccc1)c1ccc(Br)s1 was read as MOR-DOR inv ag -24, m5-HT2A agonist -1, HGIII-sPLA2 inh 3, HTR5A ag -1, OPRM1-OPRD1 ag 5 and HTR5A inv ag 3.
COc1ccc(C)cc1S(=O)(=O)n1c([N+](=O)[O-])cnc1C was read as MOR-DOR inv ag 10, m5-HT2A agonist 15*, HGIII-sPLA2 inh 3, HTR5A ag 2, OPRM1-OPRD1 ag -2, HTR5A inv ag -4, MOR ag counter -1 and HTR2A ag conf -3.
